Data taken from the supplement of paper PMC11732987, “Enantioselective OTUD7B fragment discovery through chemoproteomics screening and high-throughput optimisation” (Communications Chemistry, 2025).

Tests used:
Assay in all cases: log2 ratio of Biotin-Ahx-Ub-VS probe labelling (compound/DMSO); higher = less target engagement, active = hit call of the paper (q ≤ 0.05, log2 ratio ≤ -1)
Conditions in all cases: treatment time: 3 h
[1] = compound: CN(Cc1cccc(Br)c1)C(=O)CCl
Method in brief: (§1)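 HEK293T lysate (495 µg per sample, in Tris/CHAPS/IGEPAL buffer with protease inhibitors) was treated in triplicate with compound at 50 or 200 µM or with DMSO for 3 h. It was then treated with Biotin-Ahx-Ub-VS (0.5 µM final) for 1 h. Labelled DUBs were NeutrAvidin-enriched, digested with LysC and trypsin, and run by diaPASEF LC-MS/MS. Median-normalised label-free quantities gave average log2 ratios compound/DMSO by unpaired t-test, using proteins with ≥2 unique peptides.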

[2] = compound: CN(Cc1ccccc1)C(=O)CCl
Method in brief: as §1

[3] = compound: COc1ccc(CN(C)C(=O)CCl)cc1
Method in brief: as §1

[4] = compound: COc1cccc(CN(CCCc2ccccc2)C(=O)CCl)c1
Method in brief: as §1

[5] = compound: ClCC(=O)N1CCc2cc(Cl)c(Cl)cc2C1
Method in brief: as §1

[6] = compound: ClCC(=O)N1CCc2nc(ncc2C1)-c1ccccc1
Method in brief: as §1

[7] = compound: ClCC(=O)N1CCc2nocc2C1
Method in brief: as §1

[8] = compound: ClCC(=O)N1CCc2scc(Br)c2C1
Method in brief: as §1

[9] = compound: ClCC(=O)NC(C1CCCC1)c1cccs1
Method in brief: as §1

[10] = compound: ClCC(=O)NC1CCCc2ccccc12
Method in brief: as §1

[11] = compound: ClCC(=O)NC1CCOc2ccc(Cl)cc12
Method in brief: as §1

[12] = compound: ClCC(=O)NC1CCSc2ccccc12
Method in brief: as §1

[13] = compound: ClCC(=O)N[C@H]1CCCc2ccccc12
Method in brief: as §1

[14] = compound: Fc1ccc(N2CCN(c3nc4c(CN(C(CCl)=O)CC4)cn3)CC2)cc1.Cl.Cl
Method in brief: as §1

[15] = compound: CN(Cc1cccc(OCc2ccccc2C)c1)C(=O)CCl
Method in brief: as §1

Measured: log2 ratio of Biotin-Ahx-Ub-VS probe labelling

USP36 (UniProt Q9P275)
UniProt Q9P275, sequence (Q9P275 whole entry): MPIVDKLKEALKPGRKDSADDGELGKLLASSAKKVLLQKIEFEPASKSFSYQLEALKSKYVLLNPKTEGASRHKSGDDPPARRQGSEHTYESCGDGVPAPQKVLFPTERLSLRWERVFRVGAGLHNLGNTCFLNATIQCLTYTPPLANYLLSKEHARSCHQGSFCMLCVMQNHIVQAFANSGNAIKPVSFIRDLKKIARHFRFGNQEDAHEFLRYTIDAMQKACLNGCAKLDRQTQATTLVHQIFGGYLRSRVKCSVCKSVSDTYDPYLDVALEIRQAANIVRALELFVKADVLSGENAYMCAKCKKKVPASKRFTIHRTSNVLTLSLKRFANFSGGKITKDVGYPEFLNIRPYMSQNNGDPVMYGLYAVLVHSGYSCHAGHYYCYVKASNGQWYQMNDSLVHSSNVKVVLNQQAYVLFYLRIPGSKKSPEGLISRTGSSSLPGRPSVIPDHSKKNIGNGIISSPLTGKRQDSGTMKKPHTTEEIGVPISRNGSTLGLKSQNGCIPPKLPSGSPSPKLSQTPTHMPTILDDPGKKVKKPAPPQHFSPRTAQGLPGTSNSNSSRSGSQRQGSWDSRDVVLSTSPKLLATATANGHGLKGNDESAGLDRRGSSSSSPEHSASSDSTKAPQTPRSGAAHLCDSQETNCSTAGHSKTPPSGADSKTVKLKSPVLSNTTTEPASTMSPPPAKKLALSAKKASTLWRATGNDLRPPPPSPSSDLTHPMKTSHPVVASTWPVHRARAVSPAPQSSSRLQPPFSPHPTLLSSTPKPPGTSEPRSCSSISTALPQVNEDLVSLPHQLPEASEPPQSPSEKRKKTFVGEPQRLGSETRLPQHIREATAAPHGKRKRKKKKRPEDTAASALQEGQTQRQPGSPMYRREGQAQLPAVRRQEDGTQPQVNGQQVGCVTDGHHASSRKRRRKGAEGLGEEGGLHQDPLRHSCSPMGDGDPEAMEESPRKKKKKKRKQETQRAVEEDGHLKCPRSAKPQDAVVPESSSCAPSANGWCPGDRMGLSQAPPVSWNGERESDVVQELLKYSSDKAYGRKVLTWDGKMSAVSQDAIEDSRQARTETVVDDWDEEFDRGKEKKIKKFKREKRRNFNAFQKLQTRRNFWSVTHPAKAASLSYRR
inactive: [1]; compound concentration: 50uM -0.113 | [1]; compound concentration: 200uM -0.219 | [2]; compound concentration: 50uM -0.167 | [2]; compound concentration: 200uM -0.139 | [3]; compound concentration: 50uM -0.166 | [3]; compound concentration: 200uM -0.1 | [4]; compound concentration: 50uM -0.116 | [4]; compound concentration: 200uM -0.158 | [5]; compound concentration: 50uM -0.152 | [5]; compound concentration: 200uM 0.149 | [6]; compound concentration: 50uM -0.0391 | [6]; compound concentration: 200uM -0.252 | [7]; compound concentration: 50uM -0.06 | [7]; compound concentration: 200uM -0.0333 | [8]; compound concentration: 50uM 0.0162 | [8]; compound concentration: 200uM 0.122 | [9]; compound concentration: 50uM -0.296 | [9]; compound concentration: 200uM -0.0298 | [10]; compound concentration: 50uM 0.0611 | [10]; compound concentration: 200uM 0.171 | [11]; compound concentration: 50uM -0.00761 | [11]; compound concentration: 200uM -0.088 | [12]; compound concentration: 50uM 0.158 | [12]; compound concentration: 200uM 0.1 | [13]; compound concentration: 50uM -0.0619 | [13]; compound concentration: 200uM -0.0962 | [14]; compound concentration: 50uM -0.181 | [14]; compound concentration: 200uM -0.183

USP14 (UniProt P54578)
UniProt P54578, sequence (P54578 whole entry): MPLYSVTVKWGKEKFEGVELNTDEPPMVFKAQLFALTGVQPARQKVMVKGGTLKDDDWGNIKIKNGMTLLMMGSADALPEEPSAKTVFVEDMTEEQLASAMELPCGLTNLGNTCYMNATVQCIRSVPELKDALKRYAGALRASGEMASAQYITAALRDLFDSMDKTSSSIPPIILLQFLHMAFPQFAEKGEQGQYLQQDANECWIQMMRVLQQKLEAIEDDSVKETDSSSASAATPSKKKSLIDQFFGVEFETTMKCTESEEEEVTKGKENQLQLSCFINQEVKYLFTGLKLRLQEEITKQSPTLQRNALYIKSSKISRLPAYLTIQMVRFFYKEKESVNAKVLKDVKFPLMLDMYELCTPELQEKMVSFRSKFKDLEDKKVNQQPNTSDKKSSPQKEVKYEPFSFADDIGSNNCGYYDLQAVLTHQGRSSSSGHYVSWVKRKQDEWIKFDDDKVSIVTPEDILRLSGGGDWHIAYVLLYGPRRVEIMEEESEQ
active: [8]; compound concentration: 200uM -1
inactive: [1]; compound concentration: 50uM -0.191 | [1]; compound concentration: 200uM -0.555 | [2]; compound concentration: 50uM -0.14 | [2]; compound concentration: 200uM 0.0709 | [3]; compound concentration: 50uM -0.127 | [3]; compound concentration: 200uM -0.0256 | [4]; compound concentration: 50uM -0.187 | [4]; compound concentration: 200uM -0.626 | [5]; compound concentration: 50uM -0.137 | [5]; compound concentration: 200uM -0.35 | [6]; compound concentration: 50uM 0.0498 | [6]; compound concentration: 200uM 0.0841 | [7]; compound concentration: 50uM -0.186 | [7]; compound concentration: 200uM -0.17 | [8]; compound concentration: 50uM -0.438 | [9]; compound concentration: 50uM -0.115 | [9]; compound concentration: 200uM -0.1 | [10]; compound concentration: 50uM -0.364 | [10]; compound concentration: 200uM 0.154 | [11]; compound concentration: 50uM -0.397 | [11]; compound concentration: 200uM -0.0189 | [12]; compound concentration: 50uM -0.186 | [12]; compound concentration: 200uM -0.179 | [13]; compound concentration: 50uM 0.115 | [13]; compound concentration: 200uM -0.537 | [14]; compound concentration: 50uM 0.108 | [14]; compound concentration: 200uM -0.424

UniProt Q8TE49
UniProt Q8TE49, sequence (Q8TE49 whole entry): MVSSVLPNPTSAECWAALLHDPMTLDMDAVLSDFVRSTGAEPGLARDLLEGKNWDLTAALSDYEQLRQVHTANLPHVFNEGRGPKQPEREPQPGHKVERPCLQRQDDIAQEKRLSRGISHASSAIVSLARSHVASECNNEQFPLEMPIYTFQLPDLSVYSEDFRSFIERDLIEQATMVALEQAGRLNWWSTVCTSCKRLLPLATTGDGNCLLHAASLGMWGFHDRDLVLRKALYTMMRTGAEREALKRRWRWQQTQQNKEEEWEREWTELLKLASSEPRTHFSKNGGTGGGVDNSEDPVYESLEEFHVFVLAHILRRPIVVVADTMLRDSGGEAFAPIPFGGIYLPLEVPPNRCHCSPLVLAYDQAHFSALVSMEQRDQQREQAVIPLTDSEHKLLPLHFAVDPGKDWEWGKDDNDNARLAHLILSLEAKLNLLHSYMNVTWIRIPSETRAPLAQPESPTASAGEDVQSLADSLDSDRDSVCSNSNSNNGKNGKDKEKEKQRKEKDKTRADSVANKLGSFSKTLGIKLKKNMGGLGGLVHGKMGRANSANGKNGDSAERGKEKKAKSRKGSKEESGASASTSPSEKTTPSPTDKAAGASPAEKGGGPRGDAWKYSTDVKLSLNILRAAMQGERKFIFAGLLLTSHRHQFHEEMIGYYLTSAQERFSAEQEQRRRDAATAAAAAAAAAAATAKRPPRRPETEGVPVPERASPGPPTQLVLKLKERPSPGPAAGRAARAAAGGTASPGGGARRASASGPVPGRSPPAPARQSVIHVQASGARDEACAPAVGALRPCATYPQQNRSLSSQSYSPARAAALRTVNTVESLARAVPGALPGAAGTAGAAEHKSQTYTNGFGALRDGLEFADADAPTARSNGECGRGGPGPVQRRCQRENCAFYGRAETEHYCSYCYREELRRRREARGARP
inactive: [1]; compound concentration: 50uM -0.52 | [1]; compound concentration: 200uM -0.96 | [2]; compound concentration: 50uM -0.139 | [2]; compound concentration: 200uM -0.82 | [3]; compound concentration: 50uM -0.245 | [3]; compound concentration: 200uM -0.895 | [4]; compound concentration: 50uM -0.508 | [4]; compound concentration: 200uM -0.562 | [5]; compound concentration: 50uM -0.0686 | [6]; compound concentration: 50uM -0.422 | [7]; compound concentration: 50uM -0.33 | [8]; compound concentration: 50uM -0.0558 | [9]; compound concentration: 50uM 0.0953 | [9]; compound concentration: 200uM -0.534 | [11]; compound concentration: 50uM -0.472 | [12]; compound concentration: 50uM -0.368 | [14]; compound concentration: 50uM -0.151
active: [5]; compound concentration: 200uM -1.89 | [6]; compound concentration: 200uM -1.52 | [7]; compound concentration: 200uM -2.04 | [8]; compound concentration: 200uM -1.81 | [10]; compound concentration: 50uM -1.68 | [10]; compound concentration: 200uM -2.58 | [11]; compound concentration: 200uM -2.17 | [12]; compound concentration: 200uM -2.26 | [13]; compound concentration: 50uM -2.07 | [13]; compound concentration: 200uM -2.92 | [14]; compound concentration: 200uM -1.37

USP42 (UniProt Q9H9J4)
UniProt Q9H9J4, sequence (Q9H9J4 whole entry): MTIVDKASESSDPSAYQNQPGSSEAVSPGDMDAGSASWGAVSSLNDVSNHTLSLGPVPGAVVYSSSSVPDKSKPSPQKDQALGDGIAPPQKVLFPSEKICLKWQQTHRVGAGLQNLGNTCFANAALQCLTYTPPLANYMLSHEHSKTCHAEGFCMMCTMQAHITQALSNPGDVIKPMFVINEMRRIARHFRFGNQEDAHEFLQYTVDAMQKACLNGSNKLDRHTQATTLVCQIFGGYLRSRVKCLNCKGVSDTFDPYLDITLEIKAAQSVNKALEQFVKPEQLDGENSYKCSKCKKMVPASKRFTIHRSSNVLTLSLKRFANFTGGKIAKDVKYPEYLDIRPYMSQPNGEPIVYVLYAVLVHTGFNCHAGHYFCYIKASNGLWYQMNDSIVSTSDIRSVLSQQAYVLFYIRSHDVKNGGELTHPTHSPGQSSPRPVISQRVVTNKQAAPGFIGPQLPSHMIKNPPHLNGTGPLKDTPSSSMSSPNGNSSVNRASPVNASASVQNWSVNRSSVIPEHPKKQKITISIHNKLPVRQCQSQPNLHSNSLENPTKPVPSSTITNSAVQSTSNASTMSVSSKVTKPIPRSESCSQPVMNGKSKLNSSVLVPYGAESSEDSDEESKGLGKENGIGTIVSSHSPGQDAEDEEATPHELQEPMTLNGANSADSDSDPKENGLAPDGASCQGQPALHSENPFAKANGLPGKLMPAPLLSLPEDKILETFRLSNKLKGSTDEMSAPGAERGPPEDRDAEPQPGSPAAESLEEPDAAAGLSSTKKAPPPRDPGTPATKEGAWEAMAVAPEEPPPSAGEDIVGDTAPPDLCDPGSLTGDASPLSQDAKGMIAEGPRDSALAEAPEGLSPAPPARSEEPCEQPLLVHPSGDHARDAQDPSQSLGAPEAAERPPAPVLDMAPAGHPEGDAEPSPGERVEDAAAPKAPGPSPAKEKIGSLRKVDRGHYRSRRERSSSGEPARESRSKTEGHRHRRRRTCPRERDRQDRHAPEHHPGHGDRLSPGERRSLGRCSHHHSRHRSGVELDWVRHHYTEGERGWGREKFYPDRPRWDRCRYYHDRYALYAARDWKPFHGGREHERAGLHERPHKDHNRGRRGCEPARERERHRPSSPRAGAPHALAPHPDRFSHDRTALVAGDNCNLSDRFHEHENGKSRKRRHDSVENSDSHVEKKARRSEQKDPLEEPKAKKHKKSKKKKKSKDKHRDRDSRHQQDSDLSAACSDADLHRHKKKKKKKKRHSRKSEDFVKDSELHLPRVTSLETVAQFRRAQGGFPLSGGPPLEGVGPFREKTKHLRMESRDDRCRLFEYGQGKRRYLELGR
inactive: [1]; compound concentration: 50uM 0.0496 | [1]; compound concentration: 200uM 0.397 | [2]; compound concentration: 50uM -0.0195 | [2]; compound concentration: 200uM 0.165 | [3]; compound concentration: 50uM -0.0749 | [3]; compound concentration: 200uM 0.205 | [4]; compound concentration: 50uM 0.0537 | [4]; compound concentration: 200uM 0.284 | [5]; compound concentration: 50uM 0.0405 | [5]; compound concentration: 200uM 0.669 | [6]; compound concentration: 50uM -0.0528 | [6]; compound concentration: 200uM 0.104 | [7]; compound concentration: 50uM 0.0476 | [7]; compound concentration: 200uM 0.187 | [8]; compound concentration: 50uM 0.182 | [8]; compound concentration: 200uM 0.44 | [9]; compound concentration: 50uM -0.428 | [9]; compound concentration: 200uM 0.159 | [10]; compound concentration: 50uM 0.113 | [10]; compound concentration: 200uM 0.286 | [11]; compound concentration: 50uM -0.00469 | [11]; compound concentration: 200uM 0.132 | [12]; compound concentration: 50uM 0.137 | [12]; compound concentration: 200uM 0.26 | [13]; compound concentration: 50uM -0.0967 | [13]; compound concentration: 200uM 0.0714 | [14]; compound concentration: 50uM -0.0766 | [14]; compound concentration: 200uM 0.241

YOD1 (UniProt Q5VVQ6)
UniProt Q5VVQ6, sequence (Q5VVQ6 whole entry): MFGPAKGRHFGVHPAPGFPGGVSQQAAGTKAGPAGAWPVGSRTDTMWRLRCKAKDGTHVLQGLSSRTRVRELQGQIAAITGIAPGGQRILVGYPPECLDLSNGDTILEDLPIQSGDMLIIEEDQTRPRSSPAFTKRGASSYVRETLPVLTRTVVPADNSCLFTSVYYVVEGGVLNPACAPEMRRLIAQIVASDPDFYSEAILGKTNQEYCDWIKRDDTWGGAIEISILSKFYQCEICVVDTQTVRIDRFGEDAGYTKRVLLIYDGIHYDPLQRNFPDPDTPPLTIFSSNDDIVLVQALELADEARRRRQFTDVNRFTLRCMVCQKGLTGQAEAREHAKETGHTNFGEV
inactive: [1]; compound concentration: 50uM -0.152 | [1]; compound concentration: 200uM 0.742 | [15]; compound concentration: 50uM -0.555 | [15]; compound concentration: 200uM -0.132 | [2]; compound concentration: 50uM -0.391 | [2]; compound concentration: 200uM -0.259 | [3]; compound concentration: 50uM -0.465 | [3]; compound concentration: 200uM -0.288 | [4]; compound concentration: 50uM -0.0608 | [4]; compound concentration: 200uM 0.000762 | [5]; compound concentration: 50uM 0.356 | [5]; compound concentration: 200uM -0.373 | [6]; compound concentration: 50uM 0.102 | [6]; compound concentration: 200uM 0.0411 | [7]; compound concentration: 50uM -0.0213 | [7]; compound concentration: 200uM -0.416 | [8]; compound concentration: 50uM 0.039 | [8]; compound concentration: 200uM -0.482 | [9]; compound concentration: 50uM -0.11 | [9]; compound concentration: 200uM 0.00107 | [10]; compound concentration: 50uM -0.158 | [10]; compound concentration: 200uM 0.159 | [11]; compound concentration: 50uM -0.167 | [11]; compound concentration: 200uM -0.318 | [12]; compound concentration: 50uM 0.161 | [12]; compound concentration: 200uM -0.174 | [13]; compound concentration: 50uM 0.362 | [13]; compound concentration: 200uM -0.265 | [14]; compound concentration: 50uM 0.0837 | [14]; compound concentration: 200uM -0.394

OTUD4 (UniProt Q01804)
active: [10]; compound concentration: 50uM -1.22 | [10]; compound concentration: 200uM -1.53 | [11]; compound concentration: 200uM -1.11 | [12]; compound concentration: 50uM -1.2 | [12]; compound concentration: 200uM -1.84 | [13]; compound concentration: 50uM -1.48 | [13]; compound concentration: 200uM -1.79
inactive: [1]; compound concentration: 50uM -0.0958 | [1]; compound concentration: 200uM -0.146 | [2]; compound concentration: 50uM -0.294 | [2]; compound concentration: 200uM -0.346 | [3]; compound concentration: 50uM -0.216 | [3]; compound concentration: 200uM -0.205 | [4]; compound concentration: 50uM -0.174 | [4]; compound concentration: 200uM -0.415 | [5]; compound concentration: 50uM 0.000974 | [5]; compound concentration: 200uM -0.823 | [6]; compound concentration: 50uM 0.0593 | [6]; compound concentration: 200uM -0.446 | [7]; compound concentration: 50uM -0.424 | [7]; compound concentration: 200uM -0.874 | [8]; compound concentration: 50uM -0.0278 | [8]; compound concentration: 200uM -0.809 | [9]; compound concentration: 50uM -0.284 | [9]; compound concentration: 200uM -0.721 | [11]; compound concentration: 50uM -0.449 | [14]; compound concentration: 50uM -0.0534 | [14]; compound concentration: 200uM -0.739
